Source: the supplement of paper PMC9942566
Counter-ions that a name gives are not always drawn. ± gives the standard deviation of the averaged measurements.

Each compound was assayed on Serratia marcescens K904 PosmB-luxCDABE reporter (pMQ747) (assay: PosmB-lux reporter fold induction (RLU/OD600 relative to no-compound control), highest over Biolog concentrations; higher = stronger reporter activation). Settings: ΔrcsB mutant CMS5177; 4 h.
Description: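 Serratia marcescens K904 (wild type) or its isogenic ΔrcsB mutant, carrying the Rcs-dependent PosmB-luxCDABE reporter plasmid pMQ747, was grown in LB at OD600 0.1 in Biolog Phenotype MicroArray plates PM11-20 for 4 h at 30-32°C. Each compound is present at 3-4 proprietary concentrations (not stated); per the Fig. S1 legend the value given is the highest fold over those wells. Three independent trials.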

SMILES | PosmB-lux reporter fold induction
CCN(CC)CCOC(=O)c1ccc(N)cc1 [Procaine] (Biolog plate: PM15, well positions: A2-4) | 1.04 ± 0.067
C[C@@H]1O[C@@H]1P(=O)(O)O [Phosphomycin] (Biolog plate: PM16, well positions: A5-8) | 1.57 ± 0.24
CN[C@H](CC(C)C)C(=O)N[C@H]1C(=O)N[C@@H](CC(N)=O)C(=O)N[C@H]2C(=O)N[C@H]3C(=O)N[C@H](C(=O)N[C@H](C(=O)O)c4cc(O)cc(O)c4-c4cc3ccc4O)[C@H](O)c3ccc(c(Cl)c3)Oc3cc2cc(c3O[C@@H]2O[C@H](CO)[C@@H](O)[C@H](O)[C@H]2O[C@H]2C[C@](C)(N)[C@H](O)[C@H](C)O2)Oc2ccc(cc2Cl)[C@H]1O [Vancomycin] (Biolog plate: PM12, well positions: C5-8) | 1.21 ± 0.36
Cc1ncc([N+](=O)[O-])n1CC(O)CCl (stereo not given) [ornidazole] (Biolog plate: PM20, well positions: C9-12) | 1.59 ± 0.49
CC1(C)S[C@@H]2[C@H](NC(=O)C(C(=O)O)c3ccccc3)C(=O)N2[C@H]1C(=O)O (stereo not given in full) [Carbenicillin] (Biolog plate: PM12, well positions: A9-12) | 1.03 ± 0.29
OC(CCN1CCCCC1)(c1ccccc1)c1ccccc1 [pridinol] (Biolog plate: PM20, well positions: F9-12) | 1.5 ± 0.42
CO/N=C(\C(=O)N[C@@H]1C(=O)N2C(C(=O)O)=C(COC(C)=O)CS[C@H]12)c1csc(N)n1 [cefotaxime] (Biolog plate: PM16, well positions: A2-4) | 1.11 ± 0.047
Cn1nnnc1SCC1=C(C(=O)O)N2C(=O)[C@@H](NC(=O)[C@H](OC=O)c3ccccc3)[C@H]2SC1 [cefamandole nafate] (Biolog plate: PM17, well positions: G5-8) | 1.52 ± 0.36
CN(C)CCC=C1c2ccccc2CCc2ccccc21 [amitriptyline] (Biolog plate: PM20, well positions: A2-4) | 1.16 ± 0.17
CCCCCCCC[N+](C)(CCCCCCCC)CCCCCCCC [methyltrioctyl-ammonium chloride] (Biolog plate: PM19, well positions: B1-4) | 2.23 ± 1.5
N=C(N)N [Guanidine hydrochloride] (Biolog plate: PM15, well positions: A5-8) | 2.09 ± 0.16
NC(CO)C(=O)NO (racemic) [D,L-Serine hydroxamate] (Biolog plate: PM12, well positions: C9-12) | 1.74 ± 1.6
C[C@H]1O[C@@H](n2cc(F)c(=O)[nH]c2=O)[C@H](O)[C@@H]1O [5-fluoro-5'-deoxyuridine] (Biolog plate: PM18, well positions: H1-4) | 1.75 ± 0.72
CC(C)c1nc2nc(N)nc(N)c2nc1C(C)C [2,4-Diamino-6,7-diisopropyl-pteridine] (Biolog plate: PM12, well positions: E1-4) | 2.91 ± 0.33
CC(CN1c2ccccc2Sc2ccccc21)N(C)C (stereo not given) [Promethazine] (Biolog plate: PM14, well positions: H5-8) | 1.43 ± 0.21
COc1ccc(C[C@H](N)C(=O)N[C@H]2[C@@H](O)[C@H](n3cnc4c(N(C)C)ncnc43)O[C@@H]2CO)cc1 [Puromycin] (Biolog plate: PM15, well positions: F9-12) | 3.56 ± 1.7
O.O=S(=O)([O-])[O-].O=S(=O)([O-])[O-].O=S(=O)([O-])[O-].[Al+3].[Al+3] [aluminum sulfate] (Biolog plate: PM16, well positions: F9-12) | 1.54 ± 0.56
NO [hydroxylamine] (Biolog plate: PM19, well positions: G9-12) | 1.39 ± 0.47
COc1cc(Cc2cnc(N)nc2N)cc(OC)c1OC [trimethoprim] (Biolog plate: PM16, well positions: B9-12) | 8.21 ± 3.9
Nc1ccn(C2OC(CO)C(O)C2O)c(=O)n1 [Cytosine-1-beta-D-arabino-furanoside] (Biolog plate: PM13, well positions: E1-4) | 1.91 ± 0.42

SMILES | PosmB-lux reporter fold induction
O=C(O)c1cc(O)c(O)c(O)c1 [gallic acid] (Biolog plate: PM19, well positions: A5-8) | 1.33 ± 0.48
O=C(N[C@H](CO)[C@H](O)c1ccc([N+](=O)[O-])cc1)C(Cl)Cl [Chloramphenicol] (Biolog plate: PM11, well positions: F1-4) | 1.56 ± 0.59
CO[C@H]1C[C@H](O[C@H]2[C@H](C)[C@@H](O[C@@H]3O[C@H](C)C[C@H](N(C)C)[C@H]3O)[C@@H](C)C[C@@]3(CO3)C(=O)[C@H](C)[C@@H](O)[C@@H](C)[C@@H](C)OC(=O)[C@@H]2C)O[C@@H](C)[C@@H]1O [Oleandomycin] (Biolog plate: PM15, well positions: F5-8) | 2.18 ± 0.57
COc1ccc(CO)cc1OC [3,4-Dimethoxy-benzyl alcohol] (Biolog plate: PM15, well positions: F1-4) | 1.65 ± 0.64
CC[C@H]1OC(=O)C[C@@H](O)[C@H](C)[C@@H](O[C@@H]2O[C@H](C)[C@@H](O[C@H]3C[C@@](C)(O)[C@@H](O)[C@H](C)O3)[C@H](N(C)C)[C@H]2O)[C@@H](CC=O)C[C@@H](C)C(=O)/C=C/C(C)=C/[C@@H]1CO[C@@H]1O[C@H](C)[C@@H](O)[C@@H](OC)[C@H]1OC [Tylosin] (Biolog plate: PM13, well positions: H9-12) | 4.38 ± 1.6
CC[C@H]1OC(=O)[C@H](C)[C@@H](O[C@H]2C[C@@](C)(OC)[C@@H](O)[C@H](C)O2)[C@H](C)[C@@H](O[C@@H]2O[C@H](C)C[C@H](N(C)C)[C@H]2O)[C@](C)(O)C[C@@H](C)C(=O)[C@H](C)[C@@H](O)[C@]1(C)O [Erythromycin] (Biolog plate: PM11, well positions: F5-8) | 1.46 ± 0.041
O=C(O)/C=C/c1ccccc1 [cinnamic acid] (Biolog plate: PM19, well positions: C9-12) | 1.17 ± 0.32
Nc1ccc2cc3ccc(N)cc3nc2c1 [proflavine] (Biolog plate: PM20, well positions: D1-4) | 1.91 ± 0.49
CN(C)[C@@H]1C(O)=C(C(N)=O)C(=O)[C@@]2(O)C(O)=C3C(=O)c4c(O)cccc4[C@@](C)(O)[C@H]3C[C@@H]12 [Tetracycline] (Biolog plate: PM12, well positions: A5-8) | 1.12 ± 0.097
c1ccc(-c2ccccn2)nc1 [2,2'-Dipyridyl] (Biolog plate: PM13, well positions: B5-8) | 1.71 ± 1.3
CCC[C@@H]1C[C@@H](C(=O)N[C@@H]([C@H]2O[C@H](SC)[C@H](O)[C@@H](O)[C@H]2O)[C@@H](C)O)N(C)C1 [Lincomycin] (Biolog plate: PM11, well positions: A9-12) | 2.28 ± 0.49
CO[C@@H]1[C@@H](OC(N)=O)[C@@H](O)[C@H](Oc2ccc3c(O)c(NC(=O)c4ccc(O)c(CC=C(C)C)c4)c(=O)oc3c2C)OC1(C)C [Novobiocin] (Biolog plate: PM12, well positions: D9-12) | 2.74 ± 1.3
CN(C)[C@@H]1C(O)=C(C(N)=O)C(=O)[C@@]2(O)C(O)=C3C(=O)c4c(O)ccc(Cl)c4[C@@H](O)[C@H]3C[C@@H]12 [Demeclocycline] (Biolog plate: PM11, well positions: D5-8) | 1.59 ± 0.14
Cn1cnc([N+](=O)[O-])c1Sc1ncnc2[nH]cnc12 [azathioprine] (Biolog plate: PM18, well positions: B9-12) | 0.729 ± 0.15
CN(C)c1ccc(C(=C2C=CC(=[N+](C)C)C=C2)c2ccc(N(C)C)cc2)cc1 [crystal violet] (Biolog plate: PM20, well positions: E1-4) | 1.24 ± 0.17
CC1(C)S[C@@H]2[C@H](NC(=O)[C@H](NC(=O)N3CCNC3=O)c3ccccc3)C(=O)N2[C@H]1C(=O)O [Azlocillin] (Biolog plate: PM13, well positions: B1-4) | 1.27 ± 0.56
CC(=O)OCC1=C(C(=O)O)N2C(=O)[C@@H](NC(=O)Cc3cccs3)[C@H]2SC1 [Cephalothin] (Biolog plate: PM11, well positions: H1-4) | 1.37 ± 0.15
Cc1cc(C)nc(NS(=O)(=O)c2ccc(N)cc2)n1 [Sulfamethazine] (Biolog plate: PM12, well positions: D5-8) | 1.41 ± 0.34
CO[C@H]1C[C@H](O[C@H]2[C@H](C)[C@@H](O[C@@H]3O[C@H](C)C[C@H](N(C)C)[C@H]3OC(C)=O)[C@@H](C)C[C@@]3(CO3)C(=O)[C@H](C)[C@@H](OC(C)=O)[C@@H](C)[C@@H](C)OC(=O)[C@@H]2C)O[C@@H](C)[C@@H]1OC(C)=O [troleandomycin] (Biolog plate: PM20, well positions: H9-12) | 2.33 ± 1.1
CO[C@@H]1[C@@H](O[C@@H]2O[C@H](C)[C@@H](O[C@H]3C[C@@](C)(O)[C@@H](OC(=O)CC(C)C)[C@H](C)O3)[C@H](N(C)C)[C@H]2O)[C@@H](CC=O)C[C@@H](C)[C@@H](O)/C=C/C=C/C[C@@H](C)OC(=O)C[C@H]1OC(C)=O [josamycin] (Biolog plate: PM19, well positions: A2-4) | 9.66 ± 6.6
